# In PubChem BioAssay (NCATS):
# Inconclusive results are not listed. A number with no mark means an inactive call. Calls of active or inactive are those of the source. Calls follow the shape of the dose curve; as a rule, active = well fitted curve in the direction sought with a large enough effect; inconclusive = small, poorly fitted or top-dose-only effect, or another doubt; inactive = no such curve, though single readings can be large; an effect the other way counts as inactive or inconclusive.
# Tested on: Zika virus NS2B-NS3 protease (linked construct)
# Assay: Primary screen NINDS Rhodamine qHTS for Zika virus inhibitors (AID 1347160); also: % is scaled to controls: 0 for no effect and ±100 for the full control effect; nearly all actives have a fitted effect of over 55% in size
# Settings: purified NS2B-NS3 protease, Rhodamine110 substrate fluorescence; series mostly up to 57.1 µM; activity change, negative = inhibition: at the top concentration
# In short: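 Single-chain NS2B-NS3 protease, 25 nM, pH 8.0; compounds preincubated 15 min. Activity: Rhodamine110 release from 1.5 microM substrate over 15 min, room temperature, data fitted to 4-parameter Hill.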
row,Structure (SMILES),"activity change, negative = inhibition"
1,CC1C/C=C/C(O)C(O)CC/C=C/c2cc(O)cc(O)c2C(=O)O1 (stereo not drawn),-7.75% [at 33.1 µM]
2,CCC(C)(OC(C)=O)C(=O)O[C@H]1[C@H](OC(C)=O)C[C@@H]2[C@@](C)([C@@H]3C[C@H]4C=CO[C@H]4O3)[C@H](C)C[C@H](OC(C)=O)[C@@]2(COC(C)=O)[C@@]12CO2 (stereo partly drawn),-8.79% [at 15.1 µM]
3,COC1CC(O[C@H]2CC[C@]3(C=O)C4CC[C@]5(C)[C@@H](C6=CC(=O)OC6)CC[C@]5(O)[C@@H]4CC[C@]3(O)C2)OC(C)C1O[C@@H]1O[C@H](CO)[C@@H](O)[C@H](O)[C@H]1O (stereo partly drawn),8.13% [at 15.1 µM]

# Target: Lysine-specific demethylase 5B (Homo sapiens) (UniProt Q9UGL1)
# Sequence (Q9UGL1 whole entry, looked up): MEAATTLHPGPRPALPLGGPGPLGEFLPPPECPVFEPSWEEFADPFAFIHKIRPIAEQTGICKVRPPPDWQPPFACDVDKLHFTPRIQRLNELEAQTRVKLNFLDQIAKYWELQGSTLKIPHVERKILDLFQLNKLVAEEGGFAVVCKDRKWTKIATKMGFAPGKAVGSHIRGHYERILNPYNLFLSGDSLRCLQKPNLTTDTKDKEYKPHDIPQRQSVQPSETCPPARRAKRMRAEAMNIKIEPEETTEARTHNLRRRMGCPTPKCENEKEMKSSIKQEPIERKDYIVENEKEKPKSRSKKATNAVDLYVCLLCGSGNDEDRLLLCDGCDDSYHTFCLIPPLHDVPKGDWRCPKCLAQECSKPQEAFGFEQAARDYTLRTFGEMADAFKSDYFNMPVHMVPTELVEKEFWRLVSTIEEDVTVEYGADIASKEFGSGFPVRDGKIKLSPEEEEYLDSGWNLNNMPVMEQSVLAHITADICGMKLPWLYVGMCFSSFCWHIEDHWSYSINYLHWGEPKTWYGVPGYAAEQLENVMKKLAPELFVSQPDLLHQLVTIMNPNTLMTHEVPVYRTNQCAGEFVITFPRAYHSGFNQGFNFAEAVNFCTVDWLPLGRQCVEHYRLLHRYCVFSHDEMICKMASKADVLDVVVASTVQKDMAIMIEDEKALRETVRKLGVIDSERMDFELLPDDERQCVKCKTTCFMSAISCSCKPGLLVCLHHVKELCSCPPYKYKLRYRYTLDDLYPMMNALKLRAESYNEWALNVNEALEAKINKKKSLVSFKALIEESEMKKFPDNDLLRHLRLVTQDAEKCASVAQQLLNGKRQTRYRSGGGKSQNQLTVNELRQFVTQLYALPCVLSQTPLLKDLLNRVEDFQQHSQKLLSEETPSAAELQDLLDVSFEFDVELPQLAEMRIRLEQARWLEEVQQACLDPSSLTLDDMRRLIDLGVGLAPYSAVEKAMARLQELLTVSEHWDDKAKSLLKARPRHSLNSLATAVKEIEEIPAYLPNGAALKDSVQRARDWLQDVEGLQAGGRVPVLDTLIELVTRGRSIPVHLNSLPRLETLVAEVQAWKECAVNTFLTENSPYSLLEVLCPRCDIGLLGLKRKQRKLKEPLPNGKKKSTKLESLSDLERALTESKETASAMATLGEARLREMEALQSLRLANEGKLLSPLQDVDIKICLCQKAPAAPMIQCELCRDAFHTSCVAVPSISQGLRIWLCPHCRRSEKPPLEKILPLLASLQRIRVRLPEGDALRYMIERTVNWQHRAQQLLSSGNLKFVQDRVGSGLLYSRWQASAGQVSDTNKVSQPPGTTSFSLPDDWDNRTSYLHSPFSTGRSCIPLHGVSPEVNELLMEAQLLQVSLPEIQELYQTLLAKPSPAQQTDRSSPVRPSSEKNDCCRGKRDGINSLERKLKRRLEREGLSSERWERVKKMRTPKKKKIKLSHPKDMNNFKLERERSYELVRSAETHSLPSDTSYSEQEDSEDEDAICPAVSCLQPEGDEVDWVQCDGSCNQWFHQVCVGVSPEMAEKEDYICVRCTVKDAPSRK
# Assay: Optimization screen for KDM5B Histone Demethylases FDH coupled qHTS against the LOPAC library (AID 1347166); also: potency is read from the fitted curve at half-maximal effect; as to activity, negative = inhibition: 0% is about no effect
# Settings: KDM5B demethylation, FDH-coupled NADH fluorescence (FDH is formaldehyde dehydrogenase); series mostly up to 57.5 µM; activity, negative = inhibition: at the top concentration
# In short: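 KDM5BDeltaAP (200nM final) in 50mM HEPES pH 7.5, 0.01% Tween-20 was preincubated with compound for 10 min at room temperature. A substrate mix of 12.5uM H3K4Me3, 25uM a-ketoglutarate, ascorbate, Fe2+, NAD+ and formaldehyde dehydrogenase was then added. NADH fluorescence (340/450 nm) was read initially and after 30 min.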
Structure (SMILES),"activity, negative = inhibition [%]",Potency
COc1ccc2c(c1)C13CCCCC1C(C2)N(C)CC3 (stereo not drawn),-2.99,
C=CCN(C1=NCCN1)c1c(Cl)cccc1Cl,-4.1,
C=CCN1CCC23c4c5ccc(O)c4O[C@H]2C(=O)CC[C@@]3(O)C1C5 (stereo partly drawn),3.75,
COc1ccc(CNC(=O)/C=C/c2ccc3[nH]cc(CCN(C)C)c3c2)cc1,-15.2,
COc1ccc2c(c1)c(CCN1CCOCC1)c(C)n2C(=O)c1cccc(Cl)c1Cl,-11,
NC(=O)c1ccc(OCC(O)CN2CC=C(c3ccc(F)cc3)CC2)cc1 (stereo not drawn),-1.24,
OCc1cnc[nH]1,-2.62,
CCCCCCC(C)(C)c1ccc([C@@H]2C[C@H](O)CC[C@H]2CCCO)c(O)c1,-13.4,
CC(C)(C)c1o[nH]c(=O)c1CC(N)C(=O)O (stereo not drawn),-1.02,
CCCn1c(C)c(C(=O)c2ccc3ccccc3c2)c2ccccc21,-11.5,
Ic1ccccc1CNC1C2CCN(CC2)C1C(c1ccccc1)c1ccccc1 (stereo not drawn),-21.5,
C=CCN1C[C@@H](C)N([C@H](c2ccc(C(=O)N(CC)CC)cc2)c2cccc(OC)c2)C[C@@H]1C,-3.11,
C[C@H](N)Cc1cccc(C(F)(F)F)c1,-3.33,
O=C1CC[C@@]2(O)C3Cc4ccc(O)c5c4C2(CCN3CC2CC2)[C@H]1O5 (stereo partly drawn),-8.44,
Clc1cc(I)cc(Cl)c1NC1=NCCN1,-4.43,
CN1CC[C@@]2(C)c3cc(O)ccc3N(C)C12 (stereo partly drawn),,2.51 µM (active)
CC(=O)NBr,-2.75,
N=C(N)c1ccc(CS(=O)(=O)F)cc1,-1.09,
CCCn1c(=O)c2[nH]c(C3CCCC3)nc2n(CCCOC(=O)c2ccc(S(=O)(=O)F)cc2)c1=O,-7.05,
N[C@@H](CCl)C(=O)O,0.959,
NC(=O)c1cc(N2CC2)c([N+](=O)[O-])cc1[N+](=O)[O-],-2.23,
NC(=O)COc1c(F)cc(SCCNS(=O)(=O)c2ccccc2)cc1F,1.41,
COc1ccc(OC)c(C(O)C(C)N)c1 (stereo not drawn),0.484,
CC(C)NP(=O)(NC(C)C)OP(=O)(NC(C)C)NC(C)C,-4.02,
CC(N)c1cccc(Cl)c1Cl (stereo not drawn),-6.5,
N#CCCN,-8.75,
C[C@H](Cc1ccc2c(c1)OC(C(=O)O)(C(=O)O)O2)NC[C@H](O)c1cccc(Cl)c1,-6.05,
CCS(=O)(=O)Nc1cccc(C(=C2CCCCC2)c2cnc[nH]2)c1,-0.963,
CCn1cnc2c(Nc3cccc(Cl)c3)nc(N[C@@H]3CCCC[C@@H]3N)nc21,-10.7,
COc1ccc2c(c1)[C@@]13CCCC[C@H]1[C@@H](C2)NCC3,-7.23,
